A selection: hits, their analogues and other compounds. The true share with any hit is near 4.7%.
TIM10 inh: growth inhibitors of isogenic TIM10 control yeast, primary screen, counter-screen for tim10-1 yeast inhibitor project, luminescence, uHTS; inhibition, % at 10 µM; S. cerevisiae TIM10 strain growth, BacTiter-Glo luminescence, 24 h; actives 1.4% (n = 330,000);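 active means inhibition of 40% or more at the single tested concentration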;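 further: wild-type TIM10 isogenic control strain grown at permissive 25 °C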
PfHsp90 set2: growth inhibition of PfHsp90-expressing yeast, primary screen, antimalarial PfHsp90 inhibitor project, S. cerevisiae, BacTiter-Glo luminescence, single point, set 2 | inhibition, % at 9.4 µM | BacTiter-Glo ATP, 48 h; yeast lacking PDR1 and PDR3 efflux regulators | actives 0.32% (n = 310,000);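 active means every replicate shows inhibition above about 80%, whatever the replicate mean, limit read from the data; inconclusive means mean inhibition reaches the set limit but some replicate falls short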;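 further: 0% = DMSO neutral controls and 100% = 20 µM radicicol positive controls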
ATG4B inhibitor: ATG4B protease inhibitors, primary screen, biochemical, fluorescence, uHTS | ATG4B cleavage of LC3-PLA2, NBD-HPC fluorescence, 1 h | inhibition, % at 8.33 µM | actives 0.51% (n = 340,000); in the data active means inhibition above about 40%
Target sequence (Q9Y4P1 whole entry, looked up): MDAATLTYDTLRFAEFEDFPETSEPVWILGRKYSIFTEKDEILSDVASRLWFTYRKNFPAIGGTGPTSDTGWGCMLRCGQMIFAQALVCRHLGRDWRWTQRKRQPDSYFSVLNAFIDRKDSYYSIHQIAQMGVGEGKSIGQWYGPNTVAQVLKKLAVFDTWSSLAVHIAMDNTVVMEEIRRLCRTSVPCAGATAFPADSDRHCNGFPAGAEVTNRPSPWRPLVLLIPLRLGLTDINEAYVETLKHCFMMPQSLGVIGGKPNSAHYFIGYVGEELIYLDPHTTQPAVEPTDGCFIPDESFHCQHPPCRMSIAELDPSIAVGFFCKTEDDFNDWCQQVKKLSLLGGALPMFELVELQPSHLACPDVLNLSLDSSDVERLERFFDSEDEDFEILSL
SKKanGAS inh: S. pyogenes SKKanGAS growth inhibitors in kanamycin, primary screen, streptokinase expression inhibitor project, SKKanGAS strain, BacTiter-Glo luminescence; 6 h; inhibition, % at 7.5 µM; actives 1.3% (n = 300,000); AID 1662, 2009;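 active means mean replicate score, as percent of positive control median, at least 50; inconclusive means mean below 50 but one replicate at or above 50; inactive means mean and every replicate below 50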;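 further: strain carries kanamycin resistance gene driven by streptokinase promoter and grows in 40 µg/ml kanamycin; loss of luminescence reflects streptokinase promoter inhibition or plain growth inhibition; 0% = median of DMSO wells and 100% = positive control at its reference dose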
tim10-1 inh: growth inhibitors of tim10-1 mutant yeast, primary screen, luminescence, uHTS | AID 463190, 2010 | inhibition, % at 20 µM | S. cerevisiae tim10-1 ts strain growth, BacTiter-Glo, 24 h | actives 2.2% (n = 330,000);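 active means inhibition of at least 40%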;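 further: mutant grown at 25 °C; 0% = DMSO wells with yeast and 100% = wells holding no yeast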
tim23-1 inh: growth inhibitors of tim23-1 mutant yeast, primary screen, luminescence, uHTS; S. cerevisiae tim23-1 growth, BacTiter-Glo luminescence, 24 h; inhibition, % at 20 µM; actives 1.3% (n = 330,000); AID 463212, 2010;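 active means growth inhibition of the mutant yeast at or above 50%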;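 further: temperature-sensitive mutant grown at 25 °C; plate controls were DMSO-treated mutant yeast for no effect and medium wells lacking yeast for full effect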
tim23-1 confirm: tim23-1 mutant yeast growth inhibitors, confirmation, luminescence, single concentration. shares compounds with tim23-1 inh. S. cerevisiae tim23-1 growth, BacTiter-Glo luminescence, 24 h. inhibition, % at 20 µM. actives 83% (n = 4,400);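 active means inhibition above about 39% in either of two replicate wells at 20 µM, limit read from the data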;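 further: temperature-sensitive tim23-1 mutant grown at 25 °C; 0% = DMSO wells with yeast and 100% = medium wells without yeast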
An asterisk follows results filed as active; ? = inconclusive; nt = no result shown.

SMILES	TIM10 inh	PfHsp90 set2	ATG4B inhibitor	SKKanGAS inh	tim10-1 inh	tim23-1 inh	tim23-1 confirm
Cc1cc(C(=O)COC(=O)c2ccc([N+](=O)[O-])o2)c(C)n1CC1CCCO1 (stereo unspecified)	31	3	-11	4	25	54*	55*
O=C(NCc1ccc2c(c1)OCO2)Nc1cccc(Cl)c1	28	-7	2	9	2	53*	64*
CCCC(=O)n1nc(-c2ccco2)nc1SCc1ccccc1	36	-7	0	7	35	54*	52*
O=C(NCCCl)c1ccc(OCc2ccccc2)cc1Cl	18	-40	5	7	16	26	nt
O=C(Nc1ccccc1Cl)c1cccc(NC(=O)c2cccs2)c1	14	-21	13	3	17	59*	63*
Oc1c(Cl)cc(Cl)cc1/C=N/c1nccs1	32	30	-4	12	23	69*	54*
CCOC(=O)c1sc(NC(=O)Nc2ccc(F)cc2)nc1C	21	9	1	-5	14	6	nt
CCOC(=O)c1cc(NC(=O)c2ccccc2)c(=O)oc1C(F)(F)F	nt	19	-8	nt	nt	nt	nt
Cc1nc(-c2ccc(NC(=O)C3CC3)cc2)cs1	18	23	-3	0	-7	54*	40*
c1cc(-c2nnc(-c3ccncc3)o2)ccn1	1	nt	4	-2	6	7	nt
O=C(Nc1ccc(S(=O)(=O)N2CCCCC2)cc1)c1ccccc1F	25	-16	-6	5	31	29	nt
O=C(CN1C(=O)c2ccccc2S1(=O)=O)c1ccc(Cl)cc1Cl	8	nt	-5	5	32	51*	24
COC(=O)c1ccc(/C=C/c2ccc3cccc(OC)c3n2)cc1	6	-4	-10	?	28	28	nt
O=C(CSCc1ccc(F)cc1)Nc1nc2c(s1)CCCC2	11	4	5	10	30	56*	41*
COc1ccc2nc(NC(=O)c3ccco3)sc2c1	28	59	5	-1	29	52*	37
CCC(C)C(=O)Nc1nc2ccc(OC)cc2s1 (stereo unspecified)	27	-15	5	5	32	52*	51*
CC1(C)CC(n2c(NCCO)nc3c(c2=O)C2(CCCC2)Cc2ccccc2-3)CCO1 (stereo unspecified)	36	-9	-5	4	21	52*	49*
O=C(CSCc1ccc([N+](=O)[O-])cc1)Nc1ccccc1C(=O)O	-9	-52	-3	10	-4	4	nt
CC(Nc1cc(=O)n(C)c(=O)n1C)c1ccccc1 (stereo unspecified)	9	-8	-9	-1	3	52*	2
Cc1cc(=O)oc2cc(OCCCN3C(=O)c4ccccc4C3=O)ccc12	3	8	-4	-4	-3	-13	nt
Cc1ccc(C(=O)Cc2ccccc2)c(O)c1	nt	nt	3	nt	nt	nt	nt
CCC(=O)NC(c1ccc(C)cc1)c1ccc2cccnc2c1O (stereo unspecified)	2	112*	5	71*	1	62*	58*
Cc1cccc(NC(=O)COC(=O)c2cccc3c2C(=O)c2ccccc2C3=O)c1C	13	-46	32	10	28	16	nt
Cc1ccc(C(=O)CCC(=O)Nc2ncccc2O)cc1	5	nt	5	-2	9	55*	4
C[C@H](CO)N1C[C@H](C)[C@@H](CN(C)S(C)(=O)=O)Oc2c(NC(=O)Nc3ccc(C(F)(F)F)cc3)cccc2C1=O	-6	-12	5	nt	24	10	nt
SMILES	TIM10 inh	PfHsp90 set2	ATG4B inhibitor	SKKanGAS inh	tim10-1 inh	tim23-1 inh	tim23-1 confirm
CCOC(=O)C1CCCN(C(=S)Nc2ccc(Nc3ccccc3)cc2)C1 (stereo unspecified)	20	19	2	-9	38	52*	41*
COc1ccc2nc(Nc3ccccc3)sc2c1	26	5	-2	1	33	56*	32
CN1CCCN(Cc2ccccc2C(F)(F)F)CC1	9	7	1	-3	11	-11	nt
O=[N+]([O-])c1ccc(O)c2ncccc12	-1	109*	0	44	20	62*	35
Cc1nc(-c2ccc(NC(=O)c3ccc(Br)o3)cc2)cs1	9	24	-2	21	5	62*	56*
O=C(Nc1cccc(Cl)c1N1CCOCC1)c1ccco1	-13	-13	14	2	-27	18	nt
COc1cccc2c1C(=O)c1c(O)c3c(c(O)c1C2=O)C[C@](O)(C(C)=O)C[C@H]3O[C@@H]1C[C@@H](N)[C@@H](O)[C@@H](C)O1	-1	-36	-20	102*	3	51*	44*
O=C1C=C(c2ccc3cc[nH]c3c2)C[C@@H](c2ccc3c(c2)OCO3)C1	23	-31	13	nt	21	55*	47*
O=C(CCN1C(=O)/C(=C/c2ccccc2Cl)SC1=S)N1CCCC1	10	-15	1	8	25	20	nt
C=C(C(=O)Oc1ccccc1C(C)(C)C)c1ccccc1	37	nt	nt	nt	39	59*	56*
S=C(Nc1ccc2nsnc2c1)N1CCCCCC1	19	-8	21	4	26	55*	40*
Clc1ccc(OCc2nnnn2-c2ccccc2)cc1	7	9	-5	5	39	30	nt
Cc1cn2nc(N)c3ccccc3c2n1	3	-2	-6	nt	7	-3	nt
COc1cccc2cc(-c3ccnc(N)n3)oc12	17	11	-6	-4	3	-1	nt
O=C(CCCN1C(=O)/C(=C/c2ccccc2Cl)SC1=S)N1CCCC1	30	16	34	4	32	51*	56*
COc1cccc(N=Nc2ccc(O)c3ncccc23)c1	38	102*	-4	79*	-23	62*	56*
O=C(COC(=O)CNC(=O)c1ccc(Br)cc1)Nc1nnc(-c2ccccc2)o1	-18	nt	1	5	1	-8	nt
